Measurements as given in ChEMBL document CHEMBL4513146, “CO-ADD screening of Karazin Kharkiv National University (Ukraine) compounds”.
Results with a measured potency or affinity are listed apart.

Test system: Staphylococcus aureus
Conditions: Concentration 32 ug.mL-1;; ASSAY_TEST Inhibition of Bacterial Growth; detection method Absorption (OD600); MEDIA CAMHB; plate type 384well; NBS; CORNING #3640; time 18 hr

Q: For Cc1c(Cl)cccc1-n1ccn2c(=O)n(Cc3ccccc3Cl)nc2c1=O, which Inhibition is on record?
A: Its Inhibition is -12.86%.

Q: COc1cccc(NC(=O)Cn2nc3ccc(-c4ccc(C)c(C)c4)nn3c2=O)c1 was tested. Which Inhibition did it give?
A: The Inhibition was -14.65%.

Q: Which Inhibition does the source give for O=C(Cn1nc2ccc(SCc3ccc(Cl)cc3)nn2c1=O)Nc1ccc(F)c(F)c1 here?
A: The Inhibition was -1.34%.

Q: For CCc1cccc(C)c1NC(=O)CSc1nnc2ccc(C(=O)Nc3cccc(F)c3)cn12, which Inhibition is on record?
A: Its Inhibition is 1.86%.

Q: Cc1ccc(-n2ccn3c(SCC(=O)N4CCN(c5ccc(F)cc5)CC4)nnc3c2=O)cc1C was tested. Which Inhibition did it give?
A: Its Inhibition is 15.71%.

Q: With Cc1ccccc1Oc1nccn2c(=O)n(CC(=O)Nc3ccc(Cl)c(Cl)c3)nc12 as the compound, how does the Inhibition read?
A: Its Inhibition is 7.54%.

Q: With COc1ccc(CNC(=O)CCc2nnc3ccc(-c4ccccc4)nn23)cc1OC as the compound, how does the Inhibition read?
A: The Inhibition was 1.5%.

Q: For Cc1cccc(CN(c2ccc(C(C)C)cc2)S(=O)(=O)c2cccn3c(C)nnc23)c1, which Inhibition is on record?
A: Its Inhibition is 5.76%.

Q: How did the Inhibition turn out when O=C(Cn1nc2c(SCc3ccccc3)nccn2c1=O)NCc1ccc(Cl)cc1 was run?
A: Its Inhibition is -0.34%.

Q: For CCOc1ccc(-n2ccn3c(SC(C)C(=O)Nc4ccc(OC)cc4)nnc3c2=O)cc1 (stereo not drawn), which Inhibition is on record?
A: The Inhibition was 5.98%.

Q: Cc1ccc(Cn2nc3c(=O)n(-c4ccc(C)c(C)c4)ccn3c2=O)cc1 was tested. Which Inhibition did it give?
A: The Inhibition was 14.06%.

Q: For COc1ccc(NC(=O)Cn2nc3ccc(SC(C)(C)C)nn3c2=O)cc1Cl, which Inhibition is on record?
A: The Inhibition was -0.4%.

Q: With COc1cccc(C(=O)Cn2nc3n(CCC(C)C)c(=O)c4sccc4n3c2=O)c1 as the compound, how does the Inhibition read?
A: The Inhibition was -4.77%.

Q: For CCOc1ccc(-n2ccn3c(SCC(=O)c4ccc(OC)cc4)nnc3c2=O)cc1, which Inhibition is on record?
A: Its Inhibition is 15.17%.

Q: With Cc1cccc(Oc2nc3ccccc3n3c(=O)n(CC(=O)Nc4ccc5c(c4)OCCO5)nc23)c1C as the compound, how does the Inhibition read?
A: The Inhibition was 10.6%.

Q: With Cc1cc2nn(CC(=O)Nc3ccc4c(c3)OCCO4)c(=O)n2c(Nc2ccccc2C)n1 as the compound, how does the Inhibition read?
A: The Inhibition was 9.51%.

Q: How did the Inhibition turn out when O=c1n(Cc2nc(-c3ccc4c(c3)OCO4)no2)nc2ccc(-c3ccccc3)nn12 was run?
A: The Inhibition was -9.1%.

Q: For CC1CCCN(c2nccn3c(=O)n(CC(=O)Nc4ccc(Br)cc4F)nc23)C1 (stereo not drawn), which Inhibition is on record?
A: Its Inhibition is 12.44%.

Q: For COc1cc(NC(=O)Cn2nc3c(N4CCCC4)nccn3c2=O)cc(OC)c1, which Inhibition is on record?
A: Its Inhibition is 5.55%.

Q: Cc1ccc(NC(=O)Cn2nc3c(Oc4ccccc4C)nccn3c2=O)cc1F was tested. Which Inhibition did it give?
A: The Inhibition was 8.06%.

Q: Which Inhibition does the source give for Cc1ccc(Sc2nccn3c(=O)n(CC(=O)N4CCN(c5ccccc5)CC4)nc23)c(C)c1 here?
A: The Inhibition was -10.57%.

Q: COCCCNC(=O)CSc1nnc2c(=O)n(Cc3ccc(F)cc3)ccn12 was tested. Which Inhibition did it give?
A: The Inhibition was 10.54%.

Q: With Cc1ccc(-n2ccn3c(=O)n(Cc4ccccc4)nc3c2=O)cc1C as the compound, how does the Inhibition read?
A: The Inhibition was 5.93%.

Q: With O=c1c2sccc2n2c(=O)n(Cc3cccc(Cl)c3)nc2n1CCc1ccccc1 as the compound, how does the Inhibition read?
A: Its Inhibition is 10.13%.

Q: O=C(Cn1nc2c(Sc3cccc(F)c3)nccn2c1=O)N1CCN(c2ccccc2)CC1 was tested. Which Inhibition did it give?
A: Its Inhibition is 1.07%.

Q: With Cc1ccc(-c2cc3c4nnc(CCC(=O)NCc5ccc(F)c(Cl)c5)n4ccn3n2)cc1C as the compound, how does the Inhibition read?
A: Its Inhibition is 9.12%.

Q: CCOc1ccc(-n2ccn3c(SCC(=O)Nc4ccc(C)cc4)nnc3c2=O)cc1 was tested. Which Inhibition did it give?
A: Its Inhibition is 15.66%.

Q: How did the Inhibition turn out when CCOc1ccc(NC(=O)Cn2nc3ccc(-c4ccccc4)nn3c2=O)cc1 was run?
A: Its Inhibition is 5.36%.

Q: With CCc1ccccc1Sc1nccn2c(=O)n(CC(=O)Nc3ccc(OC)c(Cl)c3)nc12 as the compound, how does the Inhibition read?
A: Its Inhibition is 1.89%.

Q: For CCc1nnc2c(SCC(=O)Nc3cc(Cl)ccc3C)nc3ccccc3n12, which Inhibition is on record?
A: Its Inhibition is 13.83%.

Q: With O=C(CSc1nc2ccccc2n2cnnc12)Nc1cccc(Br)c1 as the compound, how does the Inhibition read?
A: The Inhibition was -6.77%.

Q: With COc1ccc(NC(=O)Cn2nc3c(Oc4cccc(F)c4)nccn3c2=O)cc1 as the compound, how does the Inhibition read?
A: The Inhibition was -3.6%.

Q: Cc1ccc(NC(=O)Cn2nc3c(N4CCOCC4)nc4ccccc4n3c2=O)cc1C was tested. Which Inhibition did it give?
A: The Inhibition was 6.57%.

Q: Which Inhibition does the source give for O=C(Cn1nc2ccc(-c3ccccc3)nn2c1=O)NC1CCCCC1 here?
A: The Inhibition was 8.4%.

Q: Which Inhibition does the source give for Cc1ccc(NC(=O)Cn2nc3c(SCc4ccc(Cl)cc4)nccn3c2=O)c(C)c1 here?
A: Its Inhibition is 10.91%.

Q: For CCc1nnc2c(S(=O)(=O)N(Cc3cccc(OC)c3)c3ccc(F)cc3)cccn12, which Inhibition is on record?
A: Its Inhibition is -5.69%.

Q: With Cc1nnc2ccc(S(=O)(=O)N(Cc3ccccc3Cl)c3ccc(F)cc3)cn12 as the compound, how does the Inhibition read?
A: Its Inhibition is -4.74%.

Q: With O=C(Cn1nc2c(SC3CCCCC3)nccn2c1=O)Nc1ccccc1F as the compound, how does the Inhibition read?
A: The Inhibition was 2.83%.

Q: For Cc1ccc(-c2cc3c4nnc(SCC(=O)Nc5ccccc5Br)n4ccn3n2)cc1, which Inhibition is on record?
A: Its Inhibition is 1.85%.

Test system: Escherichia coli
Conditions: Concentration 32 ug.mL-1;; ASSAY_TEST Inhibition of Bacterial Growth; detection method Absorption (OD600); MEDIA CAMHB; plate type 384well; NBS; CORNING #3640; time 18 hr

Q: For Cc1c(Cl)cccc1-n1ccn2c(=O)n(Cc3ccccc3Cl)nc2c1=O, which Inhibition is on record?
A: The Inhibition was -11.83%.

Q: Which Inhibition does the source give for COc1cccc(NC(=O)Cn2nc3ccc(-c4ccc(C)c(C)c4)nn3c2=O)c1 here?
A: The Inhibition was -17.62%.

Q: How did the Inhibition turn out when O=C(Cn1nc2ccc(SCc3ccc(Cl)cc3)nn2c1=O)Nc1ccc(F)c(F)c1 was run?
A: The Inhibition was -2.62%.

Q: With CCc1cccc(C)c1NC(=O)CSc1nnc2ccc(C(=O)Nc3cccc(F)c3)cn12 as the compound, how does the Inhibition read?
A: The Inhibition was 2%.

Q: Cc1ccc(-n2ccn3c(SCC(=O)N4CCN(c5ccc(F)cc5)CC4)nnc3c2=O)cc1C was tested. Which Inhibition did it give?
A: The Inhibition was -2.64%.

Q: With Cc1ccccc1Oc1nccn2c(=O)n(CC(=O)Nc3ccc(Cl)c(Cl)c3)nc12 as the compound, how does the Inhibition read?
A: The Inhibition was -4.77%.

Q: Which Inhibition does the source give for COc1ccc(CNC(=O)CCc2nnc3ccc(-c4ccccc4)nn23)cc1OC here?
A: The Inhibition was -2.82%.

Q: How did the Inhibition turn out when Cc1cccc(CN(c2ccc(C(C)C)cc2)S(=O)(=O)c2cccn3c(C)nnc23)c1 was run?
A: The Inhibition was -1.18%.

Q: With O=C(Cn1nc2c(SCc3ccccc3)nccn2c1=O)NCc1ccc(Cl)cc1 as the compound, how does the Inhibition read?
A: The Inhibition was -19.62%.

Q: For CCOc1ccc(-n2ccn3c(SC(C)C(=O)Nc4ccc(OC)cc4)nnc3c2=O)cc1 (stereo not drawn), which Inhibition is on record?
A: Its Inhibition is -5.92%.

Q: How did the Inhibition turn out when Cc1ccc(Cn2nc3c(=O)n(-c4ccc(C)c(C)c4)ccn3c2=O)cc1 was run?
A: The Inhibition was -0.87%.

Q: COc1ccc(NC(=O)Cn2nc3ccc(SC(C)(C)C)nn3c2=O)cc1Cl was tested. Which Inhibition did it give?
A: The Inhibition was -6.93%.

Q: COc1cccc(C(=O)Cn2nc3n(CCC(C)C)c(=O)c4sccc4n3c2=O)c1 was tested. Which Inhibition did it give?
A: Its Inhibition is -5.88%.

Q: For CCOc1ccc(-n2ccn3c(SCC(=O)c4ccc(OC)cc4)nnc3c2=O)cc1, which Inhibition is on record?
A: Its Inhibition is -3.52%.

Q: Cc1cccc(Oc2nc3ccccc3n3c(=O)n(CC(=O)Nc4ccc5c(c4)OCCO5)nc23)c1C was tested. Which Inhibition did it give?
A: The Inhibition was -1.83%.

Q: Cc1cc2nn(CC(=O)Nc3ccc4c(c3)OCCO4)c(=O)n2c(Nc2ccccc2C)n1 was tested. Which Inhibition did it give?
A: Its Inhibition is -1.19%.

Q: With O=c1n(Cc2nc(-c3ccc4c(c3)OCO4)no2)nc2ccc(-c3ccccc3)nn12 as the compound, how does the Inhibition read?
A: Its Inhibition is -9.98%.

Q: Which Inhibition does the source give for CC1CCCN(c2nccn3c(=O)n(CC(=O)Nc4ccc(Br)cc4F)nc23)C1 (stereo not drawn) here?
A: Its Inhibition is 0.2%.

Q: With COc1cc(NC(=O)Cn2nc3c(N4CCCC4)nccn3c2=O)cc(OC)c1 as the compound, how does the Inhibition read?
A: The Inhibition was -2.57%.

Q: Which Inhibition does the source give for Cc1ccc(NC(=O)Cn2nc3c(Oc4ccccc4C)nccn3c2=O)cc1F here?
A: The Inhibition was -0.85%.

Q: Cc1ccc(Sc2nccn3c(=O)n(CC(=O)N4CCN(c5ccccc5)CC4)nc23)c(C)c1 was tested. Which Inhibition did it give?
A: Its Inhibition is -12.78%.

Q: How did the Inhibition turn out when COCCCNC(=O)CSc1nnc2c(=O)n(Cc3ccc(F)cc3)ccn12 was run?
A: Its Inhibition is -1.15%.

Q: Which Inhibition does the source give for Cc1ccc(-n2ccn3c(=O)n(Cc4ccccc4)nc3c2=O)cc1C here?
A: The Inhibition was -8.73%.

Q: Which Inhibition does the source give for O=c1c2sccc2n2c(=O)n(Cc3cccc(Cl)c3)nc2n1CCc1ccccc1 here?
A: The Inhibition was 1.01%.

Q: For O=C(Cn1nc2c(Sc3cccc(F)c3)nccn2c1=O)N1CCN(c2ccccc2)CC1, which Inhibition is on record?
A: Its Inhibition is 1.18%.

Q: Which Inhibition does the source give for Cc1ccc(-c2cc3c4nnc(CCC(=O)NCc5ccc(F)c(Cl)c5)n4ccn3n2)cc1C here?
A: The Inhibition was -0.93%.

Q: CCOc1ccc(-n2ccn3c(SCC(=O)Nc4ccc(C)cc4)nnc3c2=O)cc1 was tested. Which Inhibition did it give?
A: The Inhibition was 2.17%.

Q: For CCOc1ccc(NC(=O)Cn2nc3ccc(-c4ccccc4)nn3c2=O)cc1, which Inhibition is on record?
A: Its Inhibition is -5.9%.

Q: Which Inhibition does the source give for CCc1ccccc1Sc1nccn2c(=O)n(CC(=O)Nc3ccc(OC)c(Cl)c3)nc12 here?
A: Its Inhibition is -5.89%.

Q: Which Inhibition does the source give for CCc1nnc2c(SCC(=O)Nc3cc(Cl)ccc3C)nc3ccccc3n12 here?
A: Its Inhibition is -0.41%.

Q: For O=C(CSc1nc2ccccc2n2cnnc12)Nc1cccc(Br)c1, which Inhibition is on record?
A: The Inhibition was -14.46%.

Q: How did the Inhibition turn out when COc1ccc(NC(=O)Cn2nc3c(Oc4cccc(F)c4)nccn3c2=O)cc1 was run?
A: Its Inhibition is -10.71%.

Q: Cc1ccc(NC(=O)Cn2nc3c(N4CCOCC4)nc4ccccc4n3c2=O)cc1C was tested. Which Inhibition did it give?
A: The Inhibition was -0.21%.

Q: For O=C(Cn1nc2ccc(-c3ccccc3)nn2c1=O)NC1CCCCC1, which Inhibition is on record?
A: The Inhibition was -1.26%.

Q: Cc1ccc(NC(=O)Cn2nc3c(SCc4ccc(Cl)cc4)nccn3c2=O)c(C)c1 was tested. Which Inhibition did it give?
A: The Inhibition was -3.69%.

Q: CCc1nnc2c(S(=O)(=O)N(Cc3cccc(OC)c3)c3ccc(F)cc3)cccn12 was tested. Which Inhibition did it give?
A: Its Inhibition is -8.61%.

Q: With Cc1nnc2ccc(S(=O)(=O)N(Cc3ccccc3Cl)c3ccc(F)cc3)cn12 as the compound, how does the Inhibition read?
A: The Inhibition was -4.95%.

Q: For O=C(Cn1nc2c(SC3CCCCC3)nccn2c1=O)Nc1ccccc1F, which Inhibition is on record?
A: Its Inhibition is -6.05%.

Q: With Cc1ccc(-c2cc3c4nnc(SCC(=O)Nc5ccccc5Br)n4ccn3n2)cc1 as the compound, how does the Inhibition read?
A: Its Inhibition is -3.11%.
